Test results reported in PubChem BioAssay (EPA / NIEHS).
The source made the active and inactive calls. The calls were made as follows: active = hit-call score of the fitted dose curve at least 0.9, where 1 is the maximum; inactive = score below 0.9.

Columns and labels:
Details in all cases: mRNA level, 48 h; actives raise or lower the signal
[1] = read-out: Hypoxia-inducible factor 1-alpha (Homo sapiens) (UniProt Q16665); experiment: LTEA_HepaRG_HIF1A: Life Technologies and Expression Analysis (LTEA) Assay for Hypoxia-inducible factor 1 (HIF1A) Trancription factor using HepaRG (AID 2283503)
Summary of the method: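 Differentiated HepaRG cells in serum-free induction medium exposed 48 h, in duplicate, to 8-point half-log series from 100 uM in 0.5% DMSO. HIF1A mRNA measured by TaqMan qRT-PCR, normalized to ACTB/GAPDH/POLR2A, fitted bidirectionally versus DMSO.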

[2] = read-out: 3-Hydroxy-3-Methylglutaryl-CoA Synthase 2 (HMGCS2), HMGCS2 (gene 3158); experiment: LTEA_HepaRG_HMGCS2: Life Technologies and Expression Analysis (LTEA) Assay for 3-Hydroxy-3-Methylglutaryl-CoA Synthase 2 (HMGCS2) using HepaRG (AID 2283504)
Summary of the method: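 HepaRG, plated 48 h then switched to serum-free induction media; cmpd 8-pt, max 100 uM, 1/2-log, 0.5% DMSO, n=2, 48 h. HMGCS2 mRNA by Fluidigm TaqMan qRT-PCR, ACTB/GAPDH/POLR2A norm; bidirectional fit vs DMSO.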

HGF (gene 3082) = experiment: LTEA_HepaRG_HGF: Life Technologies and Expression Analysis (LTEA) Assay for Hepatocyte Growth Facto (HGF) using HepaRG (AID 2283505)
Summary of the method: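 Read-out is HGF transcript level by qRT-PCR, normalized to three housekeeping genes, fitted bidirectionally against 0.5% DMSO vehicle. Human HepaRG cells received test chemicals for 48 h at up to 100 uM.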

[3] = read-out: Insulin Like Growth Factor 1 (IGF1), IGF1 (gene 3479); experiment: LTEA_HepaRG_IGF1: Life Technologies and Expression Analysis (LTEA) Assay for Insulin Like Growth Factor 1 (IGF1) using HepaRG (AID 2283506)
Summary of the method: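 HepaRG, plated 48 h, then switched to serum-free induction media; test chemical 8-pt half-log from 100 uM (0.5% DMSO), duplicate, 48 h. Lysis in RLT, TaqMan qRT-PCR, norm. ACTB/GAPDH/POLR2A. Bidirectional fit vs DMSO.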

[4] = read-out: Intercellular Adhesion Molecule 1 (ICAM1), ICAM1 (gene 3383); experiment: LTEA_HepaRG_ICAM1: Life Technologies and Expression Analysis (LTEA) Assay for Intercellular Adhesion Molecule 1 (ICAM1) using HepaRG (AID 2283507)
Summary of the method: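 Readout is qRT-PCR mRNA level, normalized to three housekeeping genes and fitted bidirectionally against 0.5% DMSO vehicle. Human HepaRG cultures received compound for 48 h, top concentration 100 uM with half-log dilutions.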

[5] = read-out: Insulin-like growth factor-binding protein 1 (IGFBP1), IGFBP1 (gene 3484); experiment: LTEA_HepaRG_IGFBP1: Life Technologies and Expression Analysis (LTEA) Assay for Insulin-like growth factor-binding protein 1 (IGFBP1) using HepaRG (AID 2283508)
Summary of the method: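 Thawed HepaRG cells are plated for 48 h, switched to serum-free induction medium, then dosed in duplicate for another 48 h (100 uM top, half-log steps). Lysates in RLT go to qRT-PCR, and gain or loss of signal is fitted relative to vehicle.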

[6] = read-out: Interleukin 6 (IL6), IL6 (gene 3569); experiment: LTEA_HepaRG_IL6: Life Technologies and Expression Analysis (LTEA) Assay for Interleukin 6 (IL6) using HepaRG (AID 2283509)
Summary of the method: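 Differentiated human HepaRG cells, plated 48 h then switched to serum-free induction medium, were exposed in duplicate for 48 h to eight half-log concentrations up to 100 uM in 0.5% DMSO. IL6 mRNA measured by qRT-PCR, normalized to ACTB/GAPDH/POLR2A.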

[7] = read-out: Interleukin 6 Receptor (IL6R), IL6R (gene 3570); experiment: LTEA_HepaRG_IL6R: Life Technologies and Expression Analysis (LTEA) Assay for Interleukin 6 Receptor (IL6R) using HepaRG (AID 2283510);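 as to AC50: TaqMan qRT-PCR signal normalized to ACTB GAPDH and POLR2A housekeeping genes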
Summary of the method: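 Readout is IL6R transcript level by TaqMan qRT-PCR, normalized to three housekeeping genes and fitted bidirectionally against 0.5% DMSO controls. Human HepaRG cells received chemicals for 48 h in serum-free induction medium, highest concentration 100 uM.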

[8] = read-out: Potassium channel subfamily K member 1 (KCNK1), KCNK1 (gene 3775); experiment: LTEA_HepaRG_KCNK1: Life Technologies and Expression Analysis (LTEA) Assay for Potassium channel subfamily K member 1 (KCNK1) using HepaRG (AID 2283511)
Summary of the method: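 Differentiated human HepaRG cells in serum-free induction medium were exposed in duplicate for 48 h to 8 half-log concentrations up to 100 uM in 0.5% DMSO. KCNK1 mRNA was measured by TaqMan qRT-PCR, normalized to ACTB, GAPDH and POLR2A, and fitted bidirectionally versus DMSO.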

[9] = read-out: Keratin 19 (KRT19), KRT19 (gene 3880); experiment: LTEA_HepaRG_KRT19: Life Technologies and Expression Analysis (LTEA) Assay for Keratin 19 (KRT19) using HepaRG (AID 2283512)
Summary of the method: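 KRT19 transcript levels, measured by Fluidigm qRT-PCR against three housekeeping genes, are fitted for gain or loss of signal relative to DMSO. Human HepaRG cells receive test chemicals (top 100 uM, half-log steps, 0.5% DMSO) for 48 hours.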

[10] = read-out: JUN Transcription Factor, JUN (gene 3725); experiment: LTEA_HepaRG_JUN: Life Technologies and Expression Analysis (LTEA) Assay for JUN Transcription Factor using HepaRG (AID 2283513)
Summary of the method: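 Cells plated 48 h, medium switched to serum-free induction medium, then dosed 48 h (100 uM top, half-log dilutions, 0.5% DMSO). RNA isolated; JUN measured by qRT-PCR against three housekeeping genes; gain or loss fitted relative to DMSO.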

[11] = read-out: Lipoprotein lipase (LPL), LPL (gene 4023); experiment: LTEA_HepaRG_LPL: Life Technologies and Expression Analysis (LTEA) Assay for Lipoprotein lipase (LPL) using HepaRG (AID 2283515)
Summary of the method: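 Differentiated human HepaRG cells in serum-free induction medium were exposed in duplicate for 48 h to eight half-log concentrations (top 100 uM) in 0.5% DMSO. LPL mRNA was quantified by TaqMan qRT-PCR, normalized to ACTB, GAPDH and POLR2A.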

[12] = read-out: MicroRNA 122 (MIR122), gene 406906; experiment: LTEA_HepaRG_MIR122: Life Technologies and Expression Analysis (LTEA) Assay for MicroRNA 122 (MIR122) using HepaRG (AID 2283516); also: the transcript read is the microRNA miR-122
Summary of the method: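 HepaRG plated 48 h, switched to serum-free induction medium, then treated in duplicate for 48 h (100 uM top, half-log steps, 0.5% DMSO vehicle). RNA isolated, qRT-PCR performed, concentration-response fitted both directions relative to DMSO.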

[13] = read-out: matrix metalloproteinase-10 (MMP10), MMP10 (gene 4319); experiment: LTEA_HepaRG_MMP10: Life Technologies and Expression Analysis (LTEA) Assay for matrix metalloproteinase-10 (MMP10) using HepaRG (AID 2283517)
Summary of the method: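 HepaRG, collagen I, ~100,000 cells/well; serum-free induction medium; 48 h exposure, duplicate, 8-pt half-log to 100 uM, 0.5% DMSO. Readout: TaqMan qRT-PCR, normalized to ACTB/GAPDH/POLR2A; bidirectional fit vs DMSO.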

MYC, MYC (gene 4609) = experiment: LTEA_HepaRG_MYC: Life Technologies and Expression Analysis (LTEA) Assay for MYC using HepaRG (AID 2283518)
Summary of the method: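 HepaRG, ~100,000 cells/well, collagen I; 48 h plating; serum-free induction medium; 48 h dosing, duplicate, 100 uM top, half-log, 0.5% DMSO; total RNA → qRT-PCR MYC; gain/loss fit vs DMSO.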

[14] = read-out: matrix metalloproteinase-3 (MMP3), MMP3 (gene 4314); experiment: LTEA_HepaRG_MMP3: Life Technologies and Expression Analysis (LTEA) Assay for matrix metalloproteinase-3 (MMP3) using HepaRG (AID 2283519)
Summary of the method: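 Differentiated human HepaRG cells, plated 48 h on collagen I, were exposed in duplicate for 48 h in serum-free induction medium to eight half-log concentrations up to 100 uM in 0.5% DMSO. MMP3 mRNA was quantified by TaqMan qRT-PCR, normalised to ACTB, GAPDH and POLR2A.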

[15] = read-out: Paternally Expressed 10 (PEG10), PEG10 (gene 23089); experiment: LTEA_HepaRG_PEG10: Life Technologies and Expression Analysis (LTEA) Assay for Paternally Expressed 10 (PEG10) using HepaRG (AID 2283520)
Summary of the method: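 HepaRG, 48 h post-plating → serum-free induction medium → 48 h chemical exposure (duplicate, 8-pt, max 100 uM, half-log, 0.5% DMSO) → lysis in RLT → TaqMan qRT-PCR for PEG10, ACTB/GAPDH/POLR2A normalisation.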

[16] = read-out: Nuclear factor NF-kappa-B p105 subunit (Homo sapiens) (UniProt P19838); experiment: LTEA_HepaRG_NFKB1: Life Technologies and Expression Analysis (LTEA) Assay for Nuclear Factor Kappa B Subunit 1 (NFKB1) using HepaRG (AID 2283521);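 also: TaqMan qRT-PCR transcript normalised to ACTB GAPDH and POLR2A housekeeping genes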
Summary of the method: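 NFKB1 transcript was measured by TaqMan qRT-PCR on Fluidigm arrays, normalised to three housekeeping genes and fitted in both directions against 0.5% DMSO. HepaRG cells were dosed in duplicate for 48 h in serum-free induction medium, eight half-log steps from 100 uM.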

[17] = read-out: Protein phosphatase 2A (PPP2R4), PTPA (gene 5524); experiment: LTEA_HepaRG_PPP2R4: Life Technologies and Expression Analysis (LTEA) Assay for Protein phosphatase 2A (PPP2R4) using HepaRG (AID 2283522)
Summary of the method: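 Readout is PPP2R4 transcript level by microfluidic qRT-PCR after 48 h chemical treatment of human HepaRG liver cells. Concentrations spanned 100 uM downward in half-log steps; gain or loss of signal was fitted relative to DMSO.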

Measured: AC50

Sequence of Hypoxia-inducible factor 1-alpha (Homo sapiens) (Q16665 whole entry, looked up): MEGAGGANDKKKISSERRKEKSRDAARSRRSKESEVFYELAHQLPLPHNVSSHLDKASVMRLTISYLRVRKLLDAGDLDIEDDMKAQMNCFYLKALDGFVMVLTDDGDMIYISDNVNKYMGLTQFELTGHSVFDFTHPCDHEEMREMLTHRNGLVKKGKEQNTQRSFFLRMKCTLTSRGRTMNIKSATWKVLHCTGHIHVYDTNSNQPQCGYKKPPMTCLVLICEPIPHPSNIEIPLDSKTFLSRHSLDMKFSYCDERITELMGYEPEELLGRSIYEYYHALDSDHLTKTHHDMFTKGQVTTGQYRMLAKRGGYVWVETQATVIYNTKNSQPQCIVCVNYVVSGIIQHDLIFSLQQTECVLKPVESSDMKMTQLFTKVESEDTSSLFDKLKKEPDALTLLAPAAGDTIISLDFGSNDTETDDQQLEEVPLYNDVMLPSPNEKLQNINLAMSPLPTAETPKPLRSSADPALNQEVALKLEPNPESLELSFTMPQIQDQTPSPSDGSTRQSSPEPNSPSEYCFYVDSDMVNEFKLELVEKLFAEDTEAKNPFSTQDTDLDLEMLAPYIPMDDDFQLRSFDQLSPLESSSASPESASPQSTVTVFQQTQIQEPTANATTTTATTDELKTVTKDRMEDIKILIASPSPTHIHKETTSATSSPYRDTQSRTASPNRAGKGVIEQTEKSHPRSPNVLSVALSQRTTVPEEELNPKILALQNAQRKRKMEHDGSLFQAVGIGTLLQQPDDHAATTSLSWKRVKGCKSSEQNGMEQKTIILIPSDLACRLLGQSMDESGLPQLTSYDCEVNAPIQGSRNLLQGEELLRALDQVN
Sequence of Nuclear factor NF-kappa-B p105 subunit (Homo sapiens) (P19838 whole entry, looked up): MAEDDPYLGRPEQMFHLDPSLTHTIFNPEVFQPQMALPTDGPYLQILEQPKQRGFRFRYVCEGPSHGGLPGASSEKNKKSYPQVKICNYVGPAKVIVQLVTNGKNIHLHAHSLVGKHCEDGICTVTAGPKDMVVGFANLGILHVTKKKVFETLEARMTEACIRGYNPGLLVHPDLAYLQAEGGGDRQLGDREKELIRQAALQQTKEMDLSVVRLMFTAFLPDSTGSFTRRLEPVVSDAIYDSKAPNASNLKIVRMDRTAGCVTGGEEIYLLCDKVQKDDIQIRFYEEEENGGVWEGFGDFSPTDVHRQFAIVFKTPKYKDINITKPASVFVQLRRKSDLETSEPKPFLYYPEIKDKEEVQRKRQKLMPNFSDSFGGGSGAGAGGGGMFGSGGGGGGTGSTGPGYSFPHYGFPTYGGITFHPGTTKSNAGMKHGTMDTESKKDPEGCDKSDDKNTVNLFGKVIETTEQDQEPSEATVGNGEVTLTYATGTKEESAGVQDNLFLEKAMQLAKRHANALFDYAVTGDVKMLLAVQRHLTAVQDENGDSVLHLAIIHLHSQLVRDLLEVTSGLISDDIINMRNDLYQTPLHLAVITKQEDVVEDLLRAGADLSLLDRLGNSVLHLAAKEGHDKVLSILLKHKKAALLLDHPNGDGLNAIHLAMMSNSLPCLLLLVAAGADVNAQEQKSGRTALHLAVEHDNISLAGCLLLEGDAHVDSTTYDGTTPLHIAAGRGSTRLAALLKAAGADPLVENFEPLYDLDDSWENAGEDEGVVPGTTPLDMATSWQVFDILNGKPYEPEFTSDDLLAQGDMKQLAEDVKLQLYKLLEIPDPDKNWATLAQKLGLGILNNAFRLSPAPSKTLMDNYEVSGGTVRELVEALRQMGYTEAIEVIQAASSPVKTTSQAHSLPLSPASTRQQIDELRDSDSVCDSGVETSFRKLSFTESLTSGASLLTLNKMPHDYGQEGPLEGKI

N#CN
inactive: [1] | [2] | HGF (gene 3082) | [3] | [4] | [5] | [6] | [7] | [8] | [9] | [10] | [11] | [12] | [13] | MYC, MYC (gene 4609) | [14] | [15] | [16] | [17]

O=[N+]([O-])/N=C1\NCCN1Cc1ccc(Cl)nc1
active: [2] 33.9 µM | [3] 23 µM | [7] 39 µM | [11] 33 µM | [12] 23.9 µM | [15] 16.6 µM | [17] 24.3 µM
inactive: [1] | HGF (gene 3082) | [4] | [5] | [6] | [8] | [9] | [10] | [13] | MYC, MYC (gene 4609) | [14]

CCCN(CCC)c1c([N+](=O)[O-])cc(C(F)(F)F)cc1[N+](=O)[O-]
inactive: [1] | [2] | HGF (gene 3082) | [3] | [4] | [5] | [6] | [7] | [8] | [9] | [10] | [11] | [12] | [13] | MYC, MYC (gene 4609) | [14] | [15] | [16] | [17]
